Marburg entry inh – Marburg virus entry inhibition | Marburg virus pseudotyped entry inhibition, cell reporter | Potency, µM (top dose mostly 37.8 µM), actives largely listed as inhibitors | actives 1.8% (n = 300,000) | AID 540276; calls by dose curve; tested in HEK293 cells
HCMV antiviral – human cytomegalovirus inhibition | HFF cells, HCMV-luciferase reporter, 72 h; stronger effect = lower value | activity change, negative = inhibition, % at 57.5 µM | actives 4.5% (n = 410,000) | AID 1259415; in the data active = activity change below about -60%; inconclusive = no clear call, values can overlap the other calls; inactive = above about -39%
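Steps: HFFs plated, 16 h 37C; compounds added; HCMV-luciferase added to MOI 1 PFU/cell; 72 h 37C; OneGlo reagent, 5 min room temperature; luminescence read, normalized to controls.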
Lassa entry inh – Lassa virus entry inhibition. actives 1.2% (n = 300,000). Potency, µM (titrated, usually from 37.9 µM), usual class: inhibitors. Lassa virus pseudotype entry inhibition, cell reporter; calls by dose curve; tested in HEK293 cells; also: nearly all actives have a fitted effect of over 50% in size
FMDV inh – blocks foot and mouth disease virus; actives 1.2% (n = 410,000); FMDV antiviral cell-based qHTS; Potency, µM (top dose mostly 57.9 µM), actives largely listed as inhibitors; calls by dose curve; tested in HEK293T cells; also: read-out not given here; nearly all actives have a fitted effect of over 45% in size
SARS PLpro yeast – SARS-CoV PLP inhibition in yeast. S. cerevisiae expressing SARS-CoV PLpro, growth rescue. Potency, µM (highest dose often 32.9 µM), most hits filed as activators. actives 0.19% (n = 330,000). AID 485353; calls by dose curve; also: nearly all actives have a fitted effect of over 55% in size
HCV inhibitor – HCV inhibition. Huh7.5.1 HCVcc-Cre infection, luciferase reporter, 44 h. Potency, µM (series often up to 41.8 µM), most hits filed as inhibitors. actives 3.4% (n = 340,000); active = well fitted inhibition curve with a large enough effect; inconclusive = small, poorly fitted or top-dose-only effect, or another doubt; inactive = no such curve, though single readings can be large or run the other way
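After 44 h co-culture of compound, cells and HCVcc-Cre (~0.5 moi), substrate is added for 15 min at room temperature and luciferase measured over 15 sec. Cells were seeded at 1,000/well and pre-cultured 4 h.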
A number is an active result; – = inactive; ? = inconclusive; · = not tested or not shown; [ ] = another dose, or the depositor's remark. The list is not random: actives were taken first. Their share in the collection is about 8%.

SMILES	Marburg entry inh	HCMV antiviral	Lassa entry inh	FMDV inh	SARS PLpro yeast	HCV inhibitor
CCCN(CCC)C(=O)Cn1c(=O)n(-c2ccc(Cl)c(Cl)c2)c(=O)c2c(C)c(C(=O)N(C)C)sc21	·	–	–	–	·	·
O=C(COc1ccc([N+](=O)[O-])cc1)NCC1(N2CCOCC2)CCCCC1	–	–	–	–	·	·
c1ccc(CCc2ccccc2-c2nc(-c3cccnc3)no2)cc1	?	–	–	?	–	7.08µM
COc1ccc(S(=O)(=O)NCCc2sc3nc(-c4ccc(C)cc4)nn3c2C)cc1C	·	-94	–	–	·	·
S=C(NCCNC(=S)Nc1ccccc1Cl)Nc1ccccc1Cl	?	?	?	–	–	?
O=C(c1ccc(N2CCCC2)c([N+](=O)[O-])c1)N1CCN(S(=O)(=O)c2ccccc2)CC1	–	–	–	?	–	14µM
O=C(OCn1nnc2ccccc2c1=O)c1cc(-c2ccccc2)nc2ccccc12	–	–	–	–	–	–
Cc1cccc(CCNC(=O)c2cc3c(=O)n(C)c4ccccc4c3n2C)c1	–	–	–	?	·	·
CCc1ccc(/C=C(\C)C(=O)c2c(C)cc(C)[nH]c2=O)cc1	·	–	·	–	–	–
Cc1cc(Cn2nc(-c3ccccc3)cc2C(=O)NCc2cccc(Br)c2)on1	·	–	·	–	–	5.6µM
COc1ccc(CN2CCN(c3ncnc4sc5c(c34)CCCC5)CC2)cc1F	–	-69.8	–	?	·	·
COc1ccc(OC)c(CNC(=O)c2ccc3c(c2)c(C)c(C)n3Cc2ccc(Cl)cc2)c1	·	–	?	–	·	·
COc1ccccc1CCC(=O)N1CCOc2c(cc(-c3cnc4ccccc4c3)cc2OC)C1	·	·	·	–	·	·
COc1ccc(CCNCc2ccc(OCc3ccccc3)cc2)cc1	?	-89	?	–	–	–
CCCN1CCCC(c2ccc(Nc3nc(Nc4cc(F)ccc4C(N)=O)c4cc[nH]c4n3)c(OC)c2)C1 (stereo unspecified)	·	·	14.1µM	·	·	·
COc1ccc(CN2CCC(=O)N([C@H](CO)CC(C)C)CC2)cc1OC	·	-68	·	–	–	–
CN(C)c1ccnc(-c2cccc(NS(C)(=O)=O)c2)n1	·	·	·	–	·	·
CCOC(=O)c1cnc2ccc(OCC)cc2c1NCc1ccccc1	?	-73	?	?	–	10µM
C=CCO/N=C(/C)c1ccc(Oc2cnccn2)cc1	–	–	–	–	–	–
Brc1ccc2nc(-c3ccco3)c(Cc3ccccc3)n2c1	·	–	·	–	·	·
CCN1CCN(CCNC(=O)c2ccc3c(c2)N(Cc2cccc(Cl)c2)C(=O)c2ccccc2S3=O)CC1 (stereo unspecified)	?	-73	?	–	–	?
CC1CCC(NC(=O)C(Cc2ccccc2)n2cccc2)CC1 (stereo unspecified)	·	–	·	–	–	–
S=C(NCCCc1ccccc1)Nc1ccccc1Cl	–	-60	–	–	–	–
Cc1ccc(NC(=O)CSc2nnc(C)n3c2cc2sccc23)c(C)c1	·	–	–	–	·	·
Cc1nc(Nc2nc(-c3ccccc3)cc(=O)[nH]2)nc2ccccc12	?	–	?	–	·	8.9µM
SMILES	Marburg entry inh	HCMV antiviral	Lassa entry inh	FMDV inh	SARS PLpro yeast	HCV inhibitor
COc1ccc2nc(N/C(N)=N/C(=S)Nc3ccc(C)c(C)c3)nc(C)c2c1	–	·	–	·	?	4µM
COc1ccc(NC(=O)c2c(NC(=O)CNCC(C)C)sc3c2CCC3)c(OC)c1	?	–	?	–	–	10µM
Cc1cccn2c(/C=N/OCc3cccc(F)c3)c(-c3ccc(Cl)cc3)nc12	–	–	–	–	–	–
Cc1ccc(Cl)cc1-c1cc(C(=O)N2CCc3ccccc3C2)[nH]n1	·	-98.4	·	–	·	·
Cc1cc(C)c(Cn2c(C3CC(=O)N(c4ccc(F)cc4)C3)nc3ccccc32)c(C)c1 (stereo unspecified)	?	–	–	?	·	·
CCOC(=O)[C@]12Cc3c(cc(OC)c(OC)c3OC)[C@H]1N(Cc1ccccc1)C(=O)c1cc(F)c(F)cc12	·	-61	·	–	·	·
Fc1ccc(-c2cn3cc(Cc4ccccc4)sc3n2)cc1	?	-66	?	13µM	·	·
Cc1ccccc1N(C(=O)CCC(=O)Nc1ccccn1)C(C(=O)NC(C)C)c1ccc(O)cc1 (stereo unspecified)	7.1µM	–	–	–	–	–
Cc1ccc(-c2nnc(Nc3ccc(O)cc3)c3ccccc23)cc1S(=O)(=O)N1CCOCC1	·	-88	?	?	·	·
O=C(N/N=C/c1cn(-c2ccccc2)nc1-c1ccc(F)cc1)c1ccc2c(c1)OCO2	?	–	–	–	–	?
COc1cccc(NC(=O)C2(C)CCN2Cc2ccc(OC)c3ccccc23)c1 (stereo unspecified)	·	–	·	–	·	·
CCS(=O)(=O)CCSc1nc(-c2ccc(Br)cc2)cc(-c2ccccc2)c1C#N	·	–	–	–	·	·
Fc1ccccc1/C=C/c1ccc2ccccc2n1	?	–	2.51µM	10µM	–	–
Cc1cc(C(=O)NC2CCCc3c2cnn3-c2ccccc2F)nc(C)n1 (stereo unspecified)	?	–	?	–	–	·
Cc1c(-c2cccc(NC(=O)Nc3ccccc3)c2)nc2ncccn12	·	–	–	–	·	·
Cc1cccc(N2CCN(S(=O)(=O)c3ccc(-c4ccc(=O)[nH]n4)o3)CC2)c1C	·	-63	·	–	–	–
Cc1ccc(Nc2nnc(-c3ccc(C)c(S(=O)(=O)N4CCOCC4)c3)c3ccccc23)cc1	·	–	–	–	·	·
CCC(C)n1c(=O)c2sccc2n2c(CCCC(=O)Nc3ccc(F)cc3)nnc12 (stereo unspecified)	·	-65	–	–	·	·
CCOc1ccc(N(CC(=O)Nc2ccccc2C)S(=O)(=O)c2c(C)noc2C)cc1	–	-69	·	–	–	–
COCc1[nH]nc2c1[C@@H](c1ccnc3ccccc13)C(C#N)=C(N)O2	–	·	·	·	·	·
NC1(N)OC(CN2C(=O)C3=C(CCCC3)C2=O)CS1 (stereo unspecified)	–	·	·	·	·	·
Cc1cc(C)nc(Sc2ccc([N+](=O)[O-])cc2[N+](=O)[O-])n1	?	?	?	7.1µM	–	–
CCNc1oc(-c2cccc3ccccc23)nc1C#N	–	–	–	–	·	?
COc1ccccc1CCNC(=O)C(C)n1nc(C)c2c(C)n(-c3ccccc3)nc2c1=O (stereo unspecified)	·	–	·	–	–	–
CCc1nn(C(C)C(=O)Nc2cccc(C)c2C)c(=O)c2cc3occc3n12 (stereo unspecified)	–	–	–	–	–	11µM
CC1(C)CC(/C=C/c2ccccc2)=Nc2ccccc2N1	·	-78	·	–	–	–
O=c1c2c3c(sc2nc(NCCOCCO)n1Cc1ccco1)CCCCC3	·	–	·	–	–	–

Compound activity: PubChem BioAssay, National Center for Advancing Translational Sciences (NCATS)
